Drawing on article PMC7862700, “An all-to-all approach to the identification of sequence-specific readers for epigenetic DNA modifications on cytosine”, this text covers binding signal for one sequence.

Common to all, as to assay: DAPPL (digital affinity profiling via proximity ligation, sequencing); 10 mM Tris-HCl pH 7.5, 50 mM NaCl, 1 mM DTT, 4% glycerol, room temperature, 30 min; GST-TFs on glutathione beads, 16-mer random dsDNA library, 0.1% formaldehyde crosslink after washing; high values mean tight binding
In assay [1] the target is T1, FEV (Homo sapiens, UniProt Q99581 1-238).
T1 sequence: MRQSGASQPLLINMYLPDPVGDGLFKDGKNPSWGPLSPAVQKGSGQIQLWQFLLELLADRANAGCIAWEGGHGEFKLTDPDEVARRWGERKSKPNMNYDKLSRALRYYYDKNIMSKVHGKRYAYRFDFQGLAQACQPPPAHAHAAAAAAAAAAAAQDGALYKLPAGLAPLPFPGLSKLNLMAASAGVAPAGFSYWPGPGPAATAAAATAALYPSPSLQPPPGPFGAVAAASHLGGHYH
To be noted: protein: recombinant; tags: N-terminal GST; dsDNA, one strand shown. The method in brief: (§1)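 Binding signal is given per hexamer as its read frequency for a factor divided by its frequency in the tag-only sample. GST-fused human transcription factors were expressed in yeast, captured on glutathione beads, barcoded with DNA and pooled with that sample, then incubated with 200 nmole of a 16-mer random double-stranded DNA library in Tris/NaCl/DTT/glycerol buffer for 30 min at room temperature. The pools were then washed, crosslinked, proximity-ligated, amplified by PCR and sequenced on an Illumina NextSeq500.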

Assay [2] concerns the target ETV5 (Homo sapiens, UniProt P41161 1-510). To be noted: protein: recombinant; tags: N-terminal GST; dsDNA, one strand shown. The method in brief:
as §1

In assay [3] the target is HSF1 (Homo sapiens, UniProt Q00613 1-529). As to conditions: protein: recombinant; tags: N-terminal GST; chain copies: 3; dsDNA, one strand shown. A digest of the protocol: as §1
Chain of HSF1 (Q00613 whole entry): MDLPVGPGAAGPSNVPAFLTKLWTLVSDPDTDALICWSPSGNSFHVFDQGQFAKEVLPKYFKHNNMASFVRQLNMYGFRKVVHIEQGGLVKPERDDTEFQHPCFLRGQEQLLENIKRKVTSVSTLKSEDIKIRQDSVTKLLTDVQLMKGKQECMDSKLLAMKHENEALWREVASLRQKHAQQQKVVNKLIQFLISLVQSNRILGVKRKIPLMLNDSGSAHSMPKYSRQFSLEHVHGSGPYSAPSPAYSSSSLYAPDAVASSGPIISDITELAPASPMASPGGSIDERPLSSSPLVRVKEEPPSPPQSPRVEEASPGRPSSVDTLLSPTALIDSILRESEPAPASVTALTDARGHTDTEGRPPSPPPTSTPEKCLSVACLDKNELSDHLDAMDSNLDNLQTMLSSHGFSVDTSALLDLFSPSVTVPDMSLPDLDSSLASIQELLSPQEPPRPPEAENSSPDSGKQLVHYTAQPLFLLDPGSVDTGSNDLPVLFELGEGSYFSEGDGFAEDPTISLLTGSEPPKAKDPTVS
The target of assay [4] is T2, SPIC (Homo sapiens, UniProt Q8N5J4 1-248).
T2 sequence: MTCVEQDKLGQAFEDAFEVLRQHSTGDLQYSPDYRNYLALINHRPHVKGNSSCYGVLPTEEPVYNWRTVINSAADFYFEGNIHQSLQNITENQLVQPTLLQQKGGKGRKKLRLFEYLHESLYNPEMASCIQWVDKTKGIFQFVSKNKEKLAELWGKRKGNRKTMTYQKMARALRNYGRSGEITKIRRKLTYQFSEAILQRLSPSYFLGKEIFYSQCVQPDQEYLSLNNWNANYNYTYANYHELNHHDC
As to conditions: protein: recombinant; tags: N-terminal GST; dsDNA, one strand shown. The method in brief: as §1

The target in assay [5] is ELF4 (Homo sapiens, UniProt Q99607 1-663). To be noted: protein: recombinant; tags: N-terminal GST; dsDNA, one strand shown. The method in brief:
as §1

For assay [6], the target named is T3, ELK4 (Homo sapiens, UniProt P28324-2 1-405).
T3 sequence: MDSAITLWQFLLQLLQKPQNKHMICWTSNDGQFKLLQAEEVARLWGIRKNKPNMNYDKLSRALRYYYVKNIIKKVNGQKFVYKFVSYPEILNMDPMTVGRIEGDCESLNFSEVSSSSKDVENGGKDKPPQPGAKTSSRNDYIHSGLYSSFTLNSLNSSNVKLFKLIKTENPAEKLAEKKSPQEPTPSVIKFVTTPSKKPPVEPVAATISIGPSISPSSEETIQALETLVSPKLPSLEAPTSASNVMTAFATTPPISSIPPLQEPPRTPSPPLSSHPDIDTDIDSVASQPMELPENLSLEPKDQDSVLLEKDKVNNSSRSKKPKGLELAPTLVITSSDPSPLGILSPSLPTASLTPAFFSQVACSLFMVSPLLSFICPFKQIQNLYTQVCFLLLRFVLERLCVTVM
To be noted: protein: recombinant; tags: N-terminal GST; dsDNA, one strand shown. The method in brief: as §1

Assay [7] has as its target T4, ETV2 (Homo sapiens, UniProt O00321 1-342).
T4 sequence: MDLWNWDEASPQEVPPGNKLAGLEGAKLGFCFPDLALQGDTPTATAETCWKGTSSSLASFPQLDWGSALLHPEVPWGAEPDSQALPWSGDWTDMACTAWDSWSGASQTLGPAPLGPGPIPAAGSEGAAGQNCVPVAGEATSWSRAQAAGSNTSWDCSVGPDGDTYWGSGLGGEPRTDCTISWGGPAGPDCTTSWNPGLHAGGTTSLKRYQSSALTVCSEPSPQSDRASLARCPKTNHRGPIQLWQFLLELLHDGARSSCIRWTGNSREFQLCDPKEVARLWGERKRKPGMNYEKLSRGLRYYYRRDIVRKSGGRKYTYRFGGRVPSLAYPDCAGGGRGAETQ
To be noted: protein: recombinant; tags: N-terminal GST; dsDNA, one strand shown. A digest of the protocol:
as §1

Assay [8] has as its target T5, ELF3 (Homo sapiens, UniProt P78545 1-371).
T5 sequence: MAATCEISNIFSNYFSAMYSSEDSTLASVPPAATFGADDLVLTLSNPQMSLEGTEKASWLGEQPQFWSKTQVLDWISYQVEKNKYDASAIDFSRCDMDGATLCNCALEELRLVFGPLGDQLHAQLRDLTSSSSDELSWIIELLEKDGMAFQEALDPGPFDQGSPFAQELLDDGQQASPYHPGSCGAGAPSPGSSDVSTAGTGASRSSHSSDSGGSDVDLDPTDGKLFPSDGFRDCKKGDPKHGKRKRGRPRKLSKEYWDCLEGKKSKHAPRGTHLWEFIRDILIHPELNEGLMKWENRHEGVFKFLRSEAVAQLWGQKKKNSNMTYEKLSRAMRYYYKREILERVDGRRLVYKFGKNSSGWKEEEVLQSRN
To be noted: protein: recombinant; tags: N-terminal GST; dsDNA, one strand shown. The method in brief:
as §1

The target in assay [9] is CRX (Homo sapiens, UniProt O43186 1-299). As to conditions: protein: recombinant; tags: N-terminal GST; dsDNA, one strand shown. The method in brief: as §1
Chain of CRX (O43186 whole entry): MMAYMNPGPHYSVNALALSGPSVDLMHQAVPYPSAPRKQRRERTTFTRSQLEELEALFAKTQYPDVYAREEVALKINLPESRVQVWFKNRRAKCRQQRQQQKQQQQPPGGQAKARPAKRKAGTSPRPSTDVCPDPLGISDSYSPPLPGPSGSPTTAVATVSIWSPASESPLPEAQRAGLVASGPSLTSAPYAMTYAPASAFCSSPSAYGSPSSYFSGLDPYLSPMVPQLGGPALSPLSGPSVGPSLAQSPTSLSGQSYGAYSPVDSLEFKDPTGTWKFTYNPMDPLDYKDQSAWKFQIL
The target of assay [10] is ETV1 (Homo sapiens, UniProt P50549 1-477). As to conditions: protein: recombinant; tags: N-terminal GST; dsDNA, one strand shown. The method in brief: as §1
Chain of ETV1 (P50549 whole entry): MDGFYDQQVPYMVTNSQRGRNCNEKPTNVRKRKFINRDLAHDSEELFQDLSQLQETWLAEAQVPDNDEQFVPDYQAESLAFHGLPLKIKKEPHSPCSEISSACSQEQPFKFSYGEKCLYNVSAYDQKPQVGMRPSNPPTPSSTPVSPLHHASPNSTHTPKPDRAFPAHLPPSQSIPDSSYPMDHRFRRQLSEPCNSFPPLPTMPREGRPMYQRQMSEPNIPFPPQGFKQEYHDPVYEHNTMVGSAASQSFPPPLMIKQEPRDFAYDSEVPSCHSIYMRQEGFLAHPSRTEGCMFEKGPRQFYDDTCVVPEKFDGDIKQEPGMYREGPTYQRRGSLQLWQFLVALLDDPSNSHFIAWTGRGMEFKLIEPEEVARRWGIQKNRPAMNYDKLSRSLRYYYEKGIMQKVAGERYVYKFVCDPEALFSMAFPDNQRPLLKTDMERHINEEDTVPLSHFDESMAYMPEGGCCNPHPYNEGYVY
Assay [11] addresses T6, ERF (Homo sapiens, UniProt P50548 1-548).
T6 sequence: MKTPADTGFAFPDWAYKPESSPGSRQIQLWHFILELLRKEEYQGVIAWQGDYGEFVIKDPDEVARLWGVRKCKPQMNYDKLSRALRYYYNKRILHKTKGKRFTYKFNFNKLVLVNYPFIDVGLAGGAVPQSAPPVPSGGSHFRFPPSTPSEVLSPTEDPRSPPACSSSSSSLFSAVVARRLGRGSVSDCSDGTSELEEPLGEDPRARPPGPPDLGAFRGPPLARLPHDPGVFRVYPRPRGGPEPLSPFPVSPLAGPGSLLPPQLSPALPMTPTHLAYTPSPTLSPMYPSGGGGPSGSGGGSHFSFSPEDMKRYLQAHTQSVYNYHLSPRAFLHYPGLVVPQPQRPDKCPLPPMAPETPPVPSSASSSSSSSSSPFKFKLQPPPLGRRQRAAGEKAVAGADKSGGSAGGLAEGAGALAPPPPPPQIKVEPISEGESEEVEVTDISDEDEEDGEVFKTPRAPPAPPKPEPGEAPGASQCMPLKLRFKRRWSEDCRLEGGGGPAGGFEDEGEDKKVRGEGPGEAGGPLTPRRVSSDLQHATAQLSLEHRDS
To be noted: protein: recombinant; tags: N-terminal GST; dsDNA, one strand shown. A digest of the protocol:
as §1

Assay [12] concerns the target T7, ETV3L (Homo sapiens, UniProt Q6ZN32 1-361).
T7 sequence: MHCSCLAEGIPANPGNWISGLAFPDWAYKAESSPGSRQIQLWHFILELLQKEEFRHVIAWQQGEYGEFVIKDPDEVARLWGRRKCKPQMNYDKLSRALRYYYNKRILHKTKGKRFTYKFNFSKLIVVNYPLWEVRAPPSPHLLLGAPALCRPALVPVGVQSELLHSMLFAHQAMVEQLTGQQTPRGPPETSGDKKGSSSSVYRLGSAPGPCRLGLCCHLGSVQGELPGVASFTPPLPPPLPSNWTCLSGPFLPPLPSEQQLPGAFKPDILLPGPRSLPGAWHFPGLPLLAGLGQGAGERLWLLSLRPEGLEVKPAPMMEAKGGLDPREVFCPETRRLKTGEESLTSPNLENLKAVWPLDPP
As to conditions: protein: recombinant; tags: N-terminal GST; dsDNA, one strand shown. The method in brief:
as §1

Assay [13] deals with T8, ETS2 (Homo sapiens, UniProt P15036 1-469).
T8 sequence: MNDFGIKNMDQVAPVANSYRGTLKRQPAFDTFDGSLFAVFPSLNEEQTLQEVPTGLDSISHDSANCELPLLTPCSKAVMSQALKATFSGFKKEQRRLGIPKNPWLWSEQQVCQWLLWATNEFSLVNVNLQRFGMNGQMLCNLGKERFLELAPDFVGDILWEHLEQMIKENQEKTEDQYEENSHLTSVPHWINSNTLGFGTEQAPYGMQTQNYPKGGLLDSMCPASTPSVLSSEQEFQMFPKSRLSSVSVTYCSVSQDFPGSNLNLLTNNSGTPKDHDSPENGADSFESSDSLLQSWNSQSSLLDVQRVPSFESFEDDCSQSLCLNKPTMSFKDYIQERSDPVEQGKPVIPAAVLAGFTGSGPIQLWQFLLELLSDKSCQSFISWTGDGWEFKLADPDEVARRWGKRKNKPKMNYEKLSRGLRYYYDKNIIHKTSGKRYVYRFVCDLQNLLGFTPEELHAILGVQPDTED
To be noted: protein: recombinant; tags: N-terminal GST; dsDNA, one strand shown. A digest of the protocol:
as §1

Assay [14] addresses T9, SPDEF (Homo sapiens, UniProt O95238 1-335).
T9 sequence: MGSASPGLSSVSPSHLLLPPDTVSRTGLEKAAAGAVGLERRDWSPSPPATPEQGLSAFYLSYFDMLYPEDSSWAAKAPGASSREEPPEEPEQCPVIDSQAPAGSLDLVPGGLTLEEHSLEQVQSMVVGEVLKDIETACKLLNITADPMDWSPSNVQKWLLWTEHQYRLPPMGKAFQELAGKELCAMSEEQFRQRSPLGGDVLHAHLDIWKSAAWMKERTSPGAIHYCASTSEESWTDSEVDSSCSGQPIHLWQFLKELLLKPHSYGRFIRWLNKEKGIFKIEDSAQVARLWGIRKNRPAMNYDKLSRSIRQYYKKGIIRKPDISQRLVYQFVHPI
As to conditions: protein: recombinant; tags: N-terminal GST; dsDNA, one strand shown. A digest of the protocol: as §1

Assay [15] addresses T10, ETV7 (Homo sapiens, UniProt Q9Y603 1-341).
T10 sequence: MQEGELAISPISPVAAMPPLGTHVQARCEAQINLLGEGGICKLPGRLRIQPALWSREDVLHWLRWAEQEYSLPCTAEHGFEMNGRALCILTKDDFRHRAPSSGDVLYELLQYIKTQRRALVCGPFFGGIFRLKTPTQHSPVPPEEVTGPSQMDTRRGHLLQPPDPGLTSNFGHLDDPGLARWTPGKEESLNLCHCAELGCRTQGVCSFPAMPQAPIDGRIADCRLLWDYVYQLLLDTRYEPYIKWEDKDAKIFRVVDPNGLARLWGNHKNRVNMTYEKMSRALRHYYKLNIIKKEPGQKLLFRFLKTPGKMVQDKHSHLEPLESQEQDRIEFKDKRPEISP
As to conditions: protein: recombinant; tags: N-terminal GST; dsDNA, one strand shown. A digest of the protocol: as §1

Assay [16] addresses T11, ELF5 (Homo sapiens, UniProt Q9UKW6-2 1-255).
T11 sequence: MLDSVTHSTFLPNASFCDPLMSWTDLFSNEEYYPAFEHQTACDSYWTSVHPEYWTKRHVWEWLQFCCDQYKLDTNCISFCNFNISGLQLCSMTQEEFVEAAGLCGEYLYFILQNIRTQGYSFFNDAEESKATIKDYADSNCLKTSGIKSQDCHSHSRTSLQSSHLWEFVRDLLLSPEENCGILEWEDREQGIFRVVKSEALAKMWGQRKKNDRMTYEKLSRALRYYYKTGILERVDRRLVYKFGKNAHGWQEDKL
To be noted: protein: recombinant; tags: N-terminal GST; dsDNA, one strand shown. A digest of the protocol:
as §1

Assay [17] concerns the target T12, ETV3 (Homo sapiens, UniProt P41162-2 1-143).
T12 sequence: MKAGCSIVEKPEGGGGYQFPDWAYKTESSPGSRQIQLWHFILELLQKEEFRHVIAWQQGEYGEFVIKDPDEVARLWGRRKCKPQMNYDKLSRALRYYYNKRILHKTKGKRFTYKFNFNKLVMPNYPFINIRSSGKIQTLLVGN
As to conditions: protein: recombinant; tags: N-terminal GST; dsDNA, one strand shown. A digest of the protocol:
as §1

The target in assay [18] is ETV6 (Homo sapiens, UniProt P41212 1-452). To be noted: protein: recombinant; tags: N-terminal GST; dsDNA, one strand shown. The method in brief:
as §1

Chain of ETV6 (P41212 whole entry): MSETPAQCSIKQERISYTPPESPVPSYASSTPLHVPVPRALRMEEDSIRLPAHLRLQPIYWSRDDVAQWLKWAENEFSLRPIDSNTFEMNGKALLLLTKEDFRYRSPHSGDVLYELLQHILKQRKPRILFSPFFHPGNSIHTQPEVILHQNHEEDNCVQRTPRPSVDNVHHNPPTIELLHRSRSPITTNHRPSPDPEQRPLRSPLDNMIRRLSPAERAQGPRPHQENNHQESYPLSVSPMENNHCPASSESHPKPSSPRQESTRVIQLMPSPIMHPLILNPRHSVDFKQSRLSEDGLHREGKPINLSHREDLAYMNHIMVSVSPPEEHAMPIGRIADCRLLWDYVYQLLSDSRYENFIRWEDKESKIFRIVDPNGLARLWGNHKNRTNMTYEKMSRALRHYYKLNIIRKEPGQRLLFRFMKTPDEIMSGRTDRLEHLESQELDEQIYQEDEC
Chain of ETV5 (P41161 whole entry): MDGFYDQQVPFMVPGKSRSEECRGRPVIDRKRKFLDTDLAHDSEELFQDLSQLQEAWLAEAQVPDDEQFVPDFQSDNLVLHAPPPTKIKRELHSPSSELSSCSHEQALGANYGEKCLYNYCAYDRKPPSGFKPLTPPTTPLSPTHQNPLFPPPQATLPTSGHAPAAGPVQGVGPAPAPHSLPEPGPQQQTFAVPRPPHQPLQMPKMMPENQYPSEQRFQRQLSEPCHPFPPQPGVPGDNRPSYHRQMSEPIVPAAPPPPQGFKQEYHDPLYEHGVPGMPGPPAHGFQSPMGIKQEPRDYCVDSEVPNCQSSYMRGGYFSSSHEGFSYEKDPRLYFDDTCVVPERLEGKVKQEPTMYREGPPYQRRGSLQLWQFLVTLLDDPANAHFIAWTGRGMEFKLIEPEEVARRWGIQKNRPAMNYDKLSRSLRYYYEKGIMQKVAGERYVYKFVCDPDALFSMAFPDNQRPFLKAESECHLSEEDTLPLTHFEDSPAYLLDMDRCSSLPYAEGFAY
Chain of ELF4 (Q99607 whole entry): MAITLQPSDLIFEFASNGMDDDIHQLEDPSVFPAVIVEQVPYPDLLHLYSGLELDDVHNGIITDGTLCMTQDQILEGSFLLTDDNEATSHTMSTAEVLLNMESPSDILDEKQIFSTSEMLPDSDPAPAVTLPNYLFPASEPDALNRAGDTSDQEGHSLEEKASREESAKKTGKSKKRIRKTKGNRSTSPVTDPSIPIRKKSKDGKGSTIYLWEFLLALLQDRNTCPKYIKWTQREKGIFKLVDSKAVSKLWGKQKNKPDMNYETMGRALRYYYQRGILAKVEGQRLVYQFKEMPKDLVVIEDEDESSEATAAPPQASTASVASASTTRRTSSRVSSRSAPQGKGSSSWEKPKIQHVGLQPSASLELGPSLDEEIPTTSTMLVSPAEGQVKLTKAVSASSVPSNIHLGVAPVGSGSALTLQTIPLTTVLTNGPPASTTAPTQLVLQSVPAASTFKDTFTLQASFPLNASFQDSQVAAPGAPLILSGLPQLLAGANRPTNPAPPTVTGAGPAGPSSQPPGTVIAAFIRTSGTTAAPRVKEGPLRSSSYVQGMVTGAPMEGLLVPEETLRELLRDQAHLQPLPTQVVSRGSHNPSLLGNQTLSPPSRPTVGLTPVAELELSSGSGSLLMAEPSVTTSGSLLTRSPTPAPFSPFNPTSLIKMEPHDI

As to GCACTT, the binding signal was 2.33 fold enrichment (6-mer frequency, TF over GST control) in assay [1]; 1.88 fold enrichment (6-mer frequency, TF over GST control) in [2]; 1.17 fold enrichment (6-mer frequency, TF over GST control) in assay [3]; 1.63 fold enrichment (6-mer frequency, TF over GST control) in assay [4]; 1.77 fold enrichment (6-mer frequency, TF over GST control) in assay [5]; 1.62 fold enrichment (6-mer frequency, TF over GST control) in [6]. Moreover, the binding signal in assay [7] was 1.66 fold enrichment (6-mer frequency, TF over GST control); in assay [8], 1.85 fold enrichment (6-mer frequency, TF over GST control); in assay [9] it was 1.16 fold enrichment (6-mer frequency, TF over GST control); in assay [10] it was 1.86 fold enrichment (6-mer frequency, TF over GST control); in assay [11], 1.61 fold enrichment (6-mer frequency, TF over GST control); in [12], 1.84 fold enrichment (6-mer frequency, TF over GST control). For the same sequence, the binding signal is 1.76 fold enrichment (6-mer frequency, TF over GST control) in assay [13]; 1.91 fold enrichment (6-mer frequency, TF over GST control) in assay [14]; 1.92 fold enrichment (6-mer frequency, TF over GST control) in assay [15]; 1.88 fold enrichment (6-mer frequency, TF over GST control) in assay [16]; 1.94 fold enrichment (6-mer frequency, TF over GST control) in [17]; 2 fold enrichment (6-mer frequency, TF over GST control) in assay [18].
